Experimental findings from PubChem BioAssay (NCATS) are described below.

Experiment [1] is described as follows: qHTS of pediatric cancer cell lines to identify multiple opportunities for drug repurposing: Primary screen for OHS-50 cells (AID 1347103). Also: nearly all actives have a fitted effect of over 40% in size. Also: potency is read from the fitted curve at half-maximal effect.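 As to activity change, negative = cytotoxic: plate controls were DMSO neutral control for no effect and bortezomib positive control for full effect.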 A digest of the protocol: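 Cells (500-1,000/well) rested 5 h, then received compounds for 48 h; metabolically active cells were measured by CellTiter-Glo luminescence. Final concentrations spanned up to 46 µM (MIPE, 11-point) or 0.59 nM-46 µM (NPC, 8-point) in primary screens, 11-point in follow-ups.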

Experiment [2] is described as follows: qHTS of pediatric cancer cell lines to identify multiple opportunities for drug repurposing: Primary screen for RD cells (AID 1347104). Also: nearly all actives have a fitted effect of over 55% in size. Also: potency is read from the fitted curve at half-maximal effect.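 As to activity change, negative = cytotoxic: plate controls were DMSO for no effect and bortezomib for full effect.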 A digest of the protocol:
(§1)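 Phenotypic viability qHTS, 48 h compound exposure, CellTiter-Glo luminescence read-out; multi-concentration dosing so that potency and efficacy derive directly from the primary screen's curves.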
Background: Quantitative high-throughput screening tests each substance at several concentrations.

A short description of experiment [3]: qHTS of pediatric cancer cell lines to identify multiple opportunities for drug repurposing: Primary screen for MG 63 (6-TG R) cells (AID 1347105). Also: nearly all actives have a fitted effect of over 50% in size. Also: potency is read from the fitted curve at half-maximal effect. As to activity change, negative = cytotoxic: % is scaled to controls: 0 for no effect and ±100 for the full control effect. The method in brief: as §1
Experiment [4] can be described thus: qHTS of pediatric cancer cell lines to identify multiple opportunities for drug repurposing: Primary screen for control Hh wild type fibroblast cells (AID 1347106).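 Also: series mostly up to about 46 µM; % is scaled to controls: 0 for no effect and ±100 for the full control effect; a drop in luminescence marks cytotoxicity and a rise apparent proliferation; nearly all actives have a fitted effect of over 55% in size.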 A digest of the protocol:
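Cells (500-1,000/well) in growth media were settled 5 h at 37 degrees C, then given compounds for 48 h. Viability was read as CellTiter-Glo luminescence. Primary runs used MIPE at 11 points (0.78 nM-46 µM) and NPC at 8 points (0.59 nM-46 µM); follow-ups used 11 points.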

Experiment [5] is described as follows: qHTS of pediatric cancer cell lines to identify multiple opportunities for drug repurposing: Primary screen for Rh30 cells (AID 1347107). Also: series mostly up to about 46 µM; % is scaled to controls: 0 for no effect and ±100 for the full control effect; nearly all actives have a fitted effect of over 75% in size. The method in brief: (§2)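 Viability after 48 h compound treatment at 37C, 500-1,000 cells/well, read as ATP luminescence with CellTiter-Glo. Primary screens used 11-point (MIPE, 0.78 nM-46 µM) or 8-point (NPC, 0.59 nM-46 µM) final concentrations; follow-up screens used 11-point dilutions.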

The nature of experiment [6]: qHTS of pediatric cancer cell lines to identify multiple opportunities for drug repurposing: Primary screen for Rh41 cells (AID 1347108).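 Also: series mostly up to about 46 µM; luminescence drop marks cytotoxic hits; nearly all actives have a fitted effect of over 70% in size.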 A digest of the protocol:
as §1

A short description of experiment [7]: qHTS of pediatric cancer cell lines to identify multiple opportunities for drug repurposing: Primary screen for Rh18 cells (AID 1347102). Also: % is scaled to controls: 0 for no effect and ±100 for the full control effect; nearly all actives have a fitted effect of over 65% in size. A digest of the protocol:
as §2

The nature of experiment [8]: qHTS of pediatric cancer cell lines to identify multiple opportunities for drug repurposing: Confirmatory screen for NB1643 cells (AID 1347109).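 Also: plate controls were DMSO for no effect and bortezomib for full effect; nearly all actives have a fitted effect of over 45% in size.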 A digest of the protocol: as §2
A short description of experiment [9]: qHTS of pediatric cancer cell lines to identify multiple opportunities for drug repurposing: Confirmatory screen for SK-N-MC cells (AID 1347111).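 Also: cells exposed to compound for 48 h before the readout; nearly all actives have a fitted effect of over 70% in size.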 Also: potency is read from the fitted curve at half-maximal effect.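 As to activity change, negative = cytotoxic: plate controls were DMSO for no effect and bortezomib for full effect.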 A digest of the protocol:
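SK-N-MC cells at 500-1,000 cells/well in growth media were pre-incubated 5 h, then exposed to compounds at 11-point dilutions for 48 h at 37 degrees C, 5% CO2. Viability was read as CellTiter-Glo luminescence.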

The nature of experiment [10]: qHTS of pediatric cancer cell lines to identify multiple opportunities for drug repurposing: Confirmatory screen for BT-12 cells (AID 1347112). Also: % is scaled to controls: 0 for no effect and ±100 for the full control effect; nearly all actives have a fitted effect of over 55% in size. A digest of the protocol:
as §2

The nature of experiment [11]: qHTS of pediatric cancer cell lines to identify multiple opportunities for drug repurposing: Confirmatory screen for DAOY cells (AID 1347114). Also: % is scaled to controls: 0 for no effect and ±100 for the full control effect; nearly all actives have a fitted effect of over 65% in size. The method in brief:
(§3)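 Viability measured as metabolically active cells via CellTiter-Glo luminescence following 48 hours of compound exposure, 11-point dilutions in confirmatory testing. 500-1,000 cells/well plated 5 hours before dosing; controls were DMSO and 2.3 µM bortezomib.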

Experiment [12] in a line: qHTS of pediatric cancer cell lines to identify multiple opportunities for drug repurposing: Confirmatory screen for SJ-GBM2 cells (AID 1347116). Also: nearly all actives have a fitted effect of over 60% in size.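 As to activity change, negative = cytotoxic: plate controls were DMSO for no effect and bortezomib for full effect.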 The method in brief:
as §3

The nature of experiment [13]: qHTS of pediatric cancer cell lines to identify multiple opportunities for drug repurposing: Confirmatory screen for BT-37 cells (AID 1347117).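 Also: plate controls were DMSO for no effect and bortezomib for full effect; nearly all actives have a fitted effect of over 55% in size.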 A digest of the protocol: as §2
Experiment [14] is described as follows: qHTS of pediatric cancer cell lines to identify multiple opportunities for drug repurposing: Confirmatory screen for TC32 cells (AID 1347118). Also: nearly all actives have a fitted effect of over 65% in size. Also: potency is read from the fitted curve at half-maximal effect. As to activity change, negative = cytotoxicity: % is scaled to controls: 0 for no effect and ±100 for the full control effect. A digest of the protocol:
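Luminescent ATP read-out (CellTiter-Glo) of metabolically active TC32 cells after 48 h exposure. Concentration-response curves came from 11-point (MIPE, 0.78 nM–46 µM) or 8-point (NPC, 0.59 nM–46 µM) primary titrations; follow-up used 11 points.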

The nature of experiment [15]: qHTS of pediatric cancer cell lines to identify multiple opportunities for drug repurposing: Confirmatory screen for MG 63 (6-TG R) cells (AID 1347119). The method in brief: as §2
Experiment [16] in a line: qHTS of pediatric cancer cell lines to identify multiple opportunities for drug repurposing: Confirmatory screen for control Hh wild type fibroblast cells (AID 1347121).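 Also: plate controls were DMSO for no effect and bortezomib for full effect; nearly all actives have a fitted effect of over 70% in size.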 A digest of the protocol:
as §2

Experiment [17] in a line: qHTS of pediatric cancer cell lines to identify multiple opportunities for drug repurposing: Confirmatory screen for U-2 OS cells (AID 1347122).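 Also: plate controls were DMSO for no effect and bortezomib for full effect; nearly all actives have a fitted effect of over 65% in size.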 The conditions noted are these: outcome: dose series up to 45.9 µM. The method in brief: as §2
The nature of experiment [18]: qHTS of pediatric cancer cell lines to identify multiple opportunities for drug repurposing: Confirmatory screen for A673 cells (AID 1347110). A digest of the protocol:
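A673 cells at 500-1,000 cells/well were dosed 5 h after plating, in dilution series up to 46 uM final; primary runs used 8 or 11 points and confirmatory runs used 11 points. Viability was read by CellTiter-Glo luminescence after 48 h, against DMSO and 2.3 uM bortezomib controls.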

Experiment [19] in a line: qHTS of pediatric cancer cell lines to identify multiple opportunities for drug repurposing: Confirmatory screen for NB-EBc1 cells (AID 1347115). Also: % is scaled to controls: 0 for no effect and ±100 for the full control effect; nearly all actives have a fitted effect of over 45% in size. The method in brief: as §2

Results filed as inconclusive are left out. Values without a mark were called inactive. Calls of active or inactive are those of the source. Calls follow the shape of the dose curve; as a rule, active = well fitted curve in the direction sought with a large enough effect; inconclusive = small, poorly fitted or top-dose-only effect, or another doubt; inactive = no such curve, though single readings can be large; an effect the other way counts as inactive or inconclusive.

Regarding `Cc1c(O)cccc1C(=O)N[C@@H](CSc1ccccc1)[C@H](O)CN1C[C@H]2CCCC[C@H]2C[C@H]1C(=O)NC(C)(C)C`, the Potency was 24.6 µM (active) in experiment [1], 23.7 µM (active) in experiment [2] and 26.6 µM (active) in experiment [3]. For the same compound, the compound was called inactive in experiment [4] and in [5].
`CCCCCCCCCCCCCCCC(=O)NCCO`: the Potency entry in experiment [1], in [2], in [3] and in experiment [6] was “inactive” throughout. The compound was called inactive in [4] and in experiment [5].
Consider `c1ccc2c(CC3=NCCN3)cccc2c1`, for which the Potency entry in experiment [7], in experiment [2], in experiment [3] and in [6] was “inactive” each time. In [5], the compound was classed as inactive.
On to `CN(C)CCN(Cc1ccccc1)c1ccccn1`, for which the Potency entry in [7], in [2], in experiment [3] and in [6] was “inactive” in each case. Also, the outcome in experiment [4] and in experiment [5] was inactive.
On to `CCN(CC)CCOC(=O)C1(C2CCCCC2)CCCCC1`, for which the Potency entry in experiment [7], in experiment [2], in experiment [3] and in [6] was “inactive” throughout. In addition, the result in experiment [4] and in experiment [5] was inactive.
For `C[C@]12CC[C@@H]3c4ccc(O)cc4CC[C@H]3[C@@H]1CCC2=O`, the Potency result in experiment [7], in experiment [2], in experiment [3] and in [6] was “inactive” in each case. Also, the outcome in experiment [4] and in [5] was inactive.
As to `COC(=O)C1=C(C)NC(C)=C(C(=O)OC)C1c1ccccc1[N+](=O)[O-]`, the Potency entry in experiment [7], in [3] and in experiment [6] was “inactive” each time. For the same compound, in experiment [5], the result was inactive.
For `C[C@](N)(Cc1ccc(O)cc1)C(=O)O`, the activity change, negative = cytotoxic in experiment [7] is 14.1% [at 4.84 µM]; in [1] it was -5.63% [at 6.18 µM]; in experiment [3] it was -28.9% [at 4.84 µM]; in experiment [4] it was 5.39% [at 4.84 µM]; in [5], -4.89% [at 4.84 µM]; in experiment [6], -37.3% [at 4.84 µM]. The activity change, negative = cytotoxic in experiment [8] was 4.45% [at 5.01 µM]; in experiment [9], 6.85% [at 5.01 µM]; in [10], -3.72% [at 5.01 µM]; in [11], 9.36% [at 5.01 µM]; in experiment [12], 8.57% [at 5.01 µM]; in experiment [13], -10.9% [at 5.01 µM]. Also, the Potency result in experiment [14] is “inactive”. Moreover, the activity change, negative = cytotoxicity in experiment [15] was 15.9% [at 5.01 µM]; in experiment [17], 3.67% [at 5.01 µM]. Besides, the activity, negative = cytotoxic in experiment [16] is -2.45% [at 5.01 µM].
Take `O=C1NS(=O)(=O)c2ccccc21`: the Potency entry in experiment [1], in [2], in experiment [3] and in [6] was “inactive” in each case. In addition, the call in experiment [4] and in experiment [5] was inactive.
For the compound `Nc1ncnc2c1ncn2[C@@H]1O[C@H](CO)[C@@H](O)[C@H]1O`, the Potency result in experiment [7], in experiment [2], in experiment [3] and in experiment [6] was “inactive” each time. Besides, the call in experiment [5] was inactive.
For `CCCCN(CCCC)CCCOC(=O)c1ccc(N)cc1`, the Potency entry in [1], in experiment [2], in [3] and in [6] was “inactive” throughout. In addition, the compound was classed as inactive in experiment [4] and in experiment [5].
Turning to `Cc1cc(C(C#N)c2ccc(Cl)cc2)c(Cl)cc1NC(=O)c1cc(I)cc(I)c1O` (configuration not stated), the Potency entry in experiment [7] and in [6] was “inactive” in each case. The Potency in [1] is 30.9 µM (active). The compound was called inactive in [4].
`NC(=O)NC(=O)Cc1ccccc1`: the Potency entry in experiment [1], in experiment [2], in [3] and in [6] was “inactive” each time. Moreover, the outcome in experiment [4] and in experiment [5] was inactive.
As for `O=c1cc[nH]c(=S)[nH]1`, the Potency entry in experiment [7], in [1], in [3], in experiment [8], in experiment [10] and in experiment [19] was “inactive” in each case. In addition, the Potency entry in experiment [12], in experiment [13] and in experiment [15] was “inactive” in each case. The outcome in experiment [4], in experiment [5], in [11] and in [17] was inactive. Also, the Potency is 9.27 µM (active) in experiment [18], 2.93 µM (active) in experiment [9] and 9.27 µM (active) in experiment [14].
`CCN(CC)CCSC(=O)C(c1ccccc1)c1ccccc1`: the Potency result in experiment [7], in experiment [2] and in experiment [3] was “inactive” each time. The call in experiment [4] and in experiment [5] was inactive.
